Test results taken from PubChem BioAssay (NCI).
About 83,000 compounds went through this panel and 20% of them were active in at least one assay; those are over-represented in the sample as a whole.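 Method: cells in 96-well plates; compound added at one concentration; 48 h incubation; percent growth measured; values under 10 scored active.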 Unmarked numbers belong to inactive results. Calls of active or inactive are those of the source.

Experiments:
Assay in all cases: NCI-60 one-dose screen, 48 h (100 = growth as untreated, 0 = no growth, -100 = all killed)
Conditions in all cases: 10 µM unless noted
NCI/ADR-RES ovarian = tested on: NCI/ADR-RES ovarian
T-47D breast = tested on: T-47D breast
BT-549 breast = tested on: BT-549 breast
MDA-MB-435 melanoma = tested on: MDA-MB-435 melanoma
SW-620 colon = tested on: SW-620 colon
MCF7 breast = tested on: MCF7 breast
HCT-116 colon = tested on: HCT-116 colon
HCC-2998 colon = tested on: HCC-2998 colon
KM12 colon = tested on: KM12 colon

SMILES | growth (NCI/ADR-RES ovarian) | growth (T-47D breast) | growth (BT-549 breast) | growth (MDA-MB-435 melanoma) | growth (SW-620 colon) | growth (MCF7 breast) | growth (HCT-116 colon) | growth (HCC-2998 colon) | growth (KM12 colon)
Cc1c2cc(Cl)c3ccccc3c2c[n+]2ccccc12 | 87.2% | -27.4% (active) | -6.2% (active) | 64.9% | 50.7% | 26.4% | 48.7% | 15.3% | 39.7%
CC(=O)[O][Hg][c]1c(N)c(C)cc(C)c1F | 74.6% | -20% (active) | -14% (active) | -60.5% (active) | -19.5% (active) | -5.09% (active) | 25.7% | 93.7% | 81.4%
Oc1c(O)c(Cl)c(Cl)c(Cl)c1Cl | 11.7% | 15.1% | 52.5% | 30.8% | 28% | 13.5% | 16.4% | 72.8% | 30.4%
CC(=O)OC1CCC2C3CCC4=C/C(=N/OC(=O)c5ccc(N(CCCl)CCCl)cc5)CCC4(C)C3CC(C)C12 (stereo not given) | -13.2% (active) | 43.8% | 110% | 78.3% | 83.4% | 99.3% | 54.6% | 98.6% | 73.6%
O=C1OCC2=C1C(c1ccccc1)c1cc3c(cc1N2)OCO3 (stereo not given) | -0.134% (active) | 62.6% | -5.6% (active) | -24.9% (active) | 27.8% | 15.9% | 4.53% (active) | 3.21% (active) | -32% (active)
O=C(CC1(O)C(=O)Nc2ccccc21)c1ccc(C(=O)NCC2CCC3(CC2)OOC2(CCCCC2)OO3)cc1 (stereo not given) | 86.9% | 31.8% | 80.1% | 81.6% | 86.4% | 62.9% | 65.9% | 106% | 77.4%
O=C(Nc1ccc(Cl)cc1)Nc1nccs1 | 8.57% (active) | 40.1% | 44.1% | -49.4% (active) | 26.4% | 15.2% | 41.2% | 69.5% | 34.3%
Cc1cc(N(CCCl)CCCl)ccc1C=Nc1ccccc1-c1ccccc1 | 59.8% | 27.5% | 83.7% | 93.5% | 67% | 39.1% | 75.8% | 96.9% | 97.3%
CC(C)[C@]12O[C@H]1[C@@H]1O[C@]13[C@]1(O[C@H]1C[C@H]1c4c(C(=O)c5ccccc5)oc(OC(=O)c5ccccc5)c4CC[C@@]13C)[C@@H]2O | 8.83% (active) | 6.53% (active) | -24.3% (active) | -87.9% (active) | -3.73% (active) | 12.5% | 5.12% (active) | -15.3% (active) | -15.7% (active)
COC(=O)[C@@H](C)C[C@H](Cc1ccc(F)cc1)NC(=O)c1csc([C@@H](C[C@H](C(C)C)N(C)C(=O)[C@@H](NC(=O)[C@H]2CCCCN2C)C(C)C)OC(C)=O)n1 | 25.2% | 77.3% | -18.6% (active) | -28.8% (active) | 26.9% | 22.2% | 4.23% (active) | 21.8% | 12.4%
CN[C@@]1(c2ccccc2Cl)CCCC[C@@H]1NCC1CCCO1 (stereo not given in full) | 101% | 93% | 102% | 102% | 102% | 98.6% | 105% | 101% | 108%
Cc1ccc(C(Cc2ccccc2)NCCO)cc1 (stereo not given) | 100% | 67.7% | 69.3% | 99.1% | 104% | 93.4% | 90% | 99.9% | 90%
CCOC(=S)S[C@H]1C[C@@H]2[C@H](CC[C@]3(C)C(=O)CC[C@@H]23)[C@@]2(C)CCC(=O)C=C12 | 102% | 108% | 105% | 101% | 105% | 90.6% | 104% | 106% | 101%
CC1=C2[C@@H](CC1)[C@]1(C)O[C@@](C(C)C)(C[C@H]1O)[C@H]2OC(=O)C1CC1c1ccccc1 (stereo not given in full) | 77.4% | 53.4% | 81.4% | 98.4% | 101% | 92.2% | 90.7% | 115% | 92%
O=C([O][Hg][c]1ccccc1)c1ccccc1 | 37.9% | -37.8% (active) | -92.7% (active) | -86.6% (active) | -49.6% (active) | -57.7% (active) | -82.5% (active) | 51% | 87.6%
